PubChem BioAssay (EPA / NIEHS)
Where a structure was tested more than once in an assay, its records may differ in their call. Calls of active or inactive are those of the source. Rule for the calls: active = hit-call score of the fitted dose curve at least 0.9, where 1 is the maximum; inactive = score below 0.9.

Key:
[1] = target: CCAAT/enhancer-binding protein beta (Homo sapiens) (UniProt P17676); assay: ATG_C_EBP_CIS: Attagene CIS-FACTORIAL HepG2 Assay for human CCAAT/Enhancer Binding Protein (C/EBP) beta (AID 2282927); conditions: HepG2 Attagene cis-factorial transcription factor reporter; actives raise or lower the signal
Method in brief: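 HepG2, transient MRTU transfection, 24 h treatment. RT-PCR plus CE fluorescence; DMSO negative control, bidirectional fit.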

[2] = ATG_CMV_CIS: Attagene CIS-FACTORIAL HepG2 Assay for human CMV (Internal Marker) (AID 2282928); conditions: HepG2 CMV promoter reporter, transcription factor profiling; actives raise or lower the signal;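 note: endpoint acts as a background internal control marker rather than a target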
Method in brief: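 HepG2 cells transiently transfected with multiple cis-regulated reporter units; 24 h compound exposure. Reporter mRNA quantified by RT-PCR, 6-FAM primer-extension labeling, HpaI digestion and capillary electrophoresis; bidirectional fitting against DMSO baseline.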

[3] = ATG_DR4_LXR_CIS: Attagene CIS-FACTORIAL HepG2 Assay for human Liver X Receptor (LXR), DR4 submotif (AID 2282929); conditions: HepG2 Attagene DR4 cis-reporter, mRNA transcription; AC50: actives raise or lower the signal unless noted; outcome: actives raise or lower the signal unless noted
Method in brief: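 Endogenous factor activity at a DR4 cis-element is read as reporter mRNA in transiently transfected HepG2 cells. Exposure lasts 24 h; transcripts are amplified, fluorescently labelled and sized by capillary electrophoresis, with DMSO as baseline.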

[4] = target: Aryl hydrocarbon receptor (Homo sapiens) (UniProt P35869); assay: ATG_Ahr_CIS: Attagene CIS-FACTORIAL HepG2 Assay for human Aryl Hydrocarbon Receptor (Ahr) (AID 2282930); conditions: HepG2 AhR cis-factorial reporter transcription; actives raise or lower the signal
Method in brief: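 Endogenous factor activity is tracked through cis-promoter reporter units transfected into HepG2 cells. Transcript levels at 24 h are read by fluorescent RT-PCR and capillary electrophoresis, with activity in either direction scored relative to DMSO.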

[5] = ATG_AP_1_CIS: Attagene CIS-FACTORIAL HepG2 Assay for human Activator Protein 1 (AP-1) (AID 2282931); conditions: HepG2 Attagene cis-factorial AP-1 reporter mRNA; actives raise or lower the signal
Method in brief: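 Fluorescence of labelled PCR fragments separated by capillary electrophoresis gives reporter mRNA levels. HepG2 with transfected cis-regulated reporter units, 24 h exposure; DMSO serves as baseline for bidirectional curve fits.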

[6] = ATG_AP_2_CIS: Attagene CIS-FACTORIAL HepG2 Assay for human Activator Protein 2 (AP-2) (AID 2282932); conditions: HepG2 AP-2 cis-reporter, Attagene transcription factor profiling; AC50: actives raise or lower the signal unless noted; outcome: actives raise or lower the signal unless noted
Method in brief: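 Multiplexed mRNA reporter assay in HepG2: cis-regulated units report endogenous factor activity after 24 h treatment. Fluorescence from capillary electrophoresis of RT-PCR products gives the signal, with DMSO as baseline.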

[7] = ATG_BRE_CIS: Attagene CIS-FACTORIAL HepG2 Assay for human Bone Morphogenetic Protein (BMP) Response Element (BRE) (AID 2282933); conditions: HepG2 BMP response element reporter, Attagene transcription factor profiling; actives raise or lower the signal
Method in brief: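 After a 24 h chemical treatment, transiently transfected HepG2 cells were lysed for RNA; reporter transcripts were quantified by fluorescent RT-PCR and capillary electrophoresis, normalised to DMSO.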

[8] = target: Retinoic acid receptor alpha (Homo sapiens) (UniProt P10276); assay: ATG_DR5_RAR_CIS: Attagene CIS-FACTORIAL HepG2 Assay for human Retinoic Acid Receptor Alpha (RARE), DR5 submotif (AID 2282934); conditions: HepG2 Attagene cis-factorial RARE DR5 reporter, mRNA; actives raise or lower the signal
Method in brief: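 After 24 h of chemical exposure, transiently transfected HepG2 cells were lysed for total RNA; the DR5-regulated reporter transcript was quantified via RT-PCR and capillary electrophoresis, with activity fitted bidirectionally against DMSO.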

[9] = target: Transcription factor E2F1 (Homo sapiens) (UniProt Q01094); assay: ATG_E2F_CIS: Attagene CIS-FACTORIAL HepG2 Assay for human E2F Transcription Factor 1 (AID 2282935); conditions: HepG2 Attagene cis-reporter, E2F reporter RNA transcripts; actives raise or lower the signal
Method in brief: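 Measures reporter transcript levels via RT-PCR with capillary electrophoresis detection in HepG2 cells harboring cis-regulated reporter units; 24 h post-dose; bidirectional curve fitting with DMSO as baseline.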

[10] = ATG_E_Box_CIS: Attagene CIS-FACTORIAL HepG2 Assay for human Enhancer Box (E-box) (AID 2282936); conditions: HepG2 E-box cis-reporter transcription, actives raise or lower the signal
Method in brief: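 First, HepG2 cells receive multiple cis-regulated reporter constructs by transient transfection. Next, chemicals are applied for 24 h. Finally, reporter mRNA is quantified via RT-PCR and capillary electrophoresis, with DMSO as baseline.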

[11] = ATG_M_61_CIS: Attagene CIS-FACTORIAL HepG2 Assay for M61 Transcription Factor (Internal Marker) (AID 2282937); conditions: HepG2 Attagene CIS-FACTORIAL M61 internal marker reporter; actives raise or lower the signal
Method in brief: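 This endpoint serves as an internal background control within a multiplexed HepG2 cis-reporter panel. Cells are exposed for 24 h; reporter mRNA is amplified, fluorescently labelled and sized by capillary electrophoresis, with DMSO as negative control.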

[12] = ATG_EGR_CIS: Attagene CIS-FACTORIAL HepG2 Assay for human Early Growth Response 1 (EGR1) (AID 2282938); conditions: HepG2 Attagene CIS-FACTORIAL EGR reporter mRNA; actives raise or lower the signal
Method in brief: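 HepG2, transient MRTU transfection (cis promoters), 24 h compound. RNA → RT (oligo-dT) → PCR → 6-FAM labelling → HpaI cut → CE fluorescence. Bidirectional fit, DMSO baseline.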

[13] = ATG_M_19_CIS: Attagene CIS-FACTORIAL HepG2 Assay for M19 Transcription Factor (Internal Marker) (AID 2282939); conditions: HepG2 Attagene CIS-FACTORIAL M19 internal marker reporter; actives raise or lower the signal
Method in brief: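 In this multiplexed cell assay, transiently transfected HepG2 reporter units report endogenous transcription-factor activity; after 24 hours of treatment, labelled reporter cDNA fragments are quantified by capillary electrophoresis and fitted bidirectionally against DMSO.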

[14] = ATG_ERE_CIS: Attagene CIS-FACTORIAL HepG2 Assay for Estrogen Response Element (ERE) (AID 2282940); conditions: HepG2 ERE cis-reporter, Attagene RNA transcript; actives raise or lower the signal
Method in brief: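 Measuring endogenous transcription factor output, the assay doses transfected HepG2 cells for 24 hours and quantifies reporter transcripts by fluorescent RT-PCR and capillary electrophoresis, with DMSO as baseline.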

[15] = ATG_Ets_CIS: Attagene CIS-FACTORIAL HepG2 Assay for human Erythroblast Transformation Specific (ETS) (AID 2282941); conditions: HepG2 ETS cis-reporter transcription; AC50: actives raise or lower the signal unless noted; outcome: actives raise or lower the signal unless noted
Method in brief: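 HepG2 cells transiently transfected with cis-promoter reporter transcription units were dosed for 24 h; reporter mRNA was measured by RT-PCR, 6-FAM primer extension, HpaI digestion and capillary electrophoresis, with bidirectional fitting against DMSO baseline.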

[16] = target: Hepatocyte nuclear factor 3-beta (Homo sapiens) (UniProt Q9Y261); assay: ATG_FoxA2_CIS: Attagene CIS-FACTORIAL HepG2 Assay for human Forkhead box A2 (FOXA2) (AID 2282942); conditions: HepG2 cis-reporter transcription factor activity, 24 h; actives raise or lower the signal
Method in brief: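 Cells: HepG2, transient multiplex reporter transfection. Exposure 24 h. Detection: reporter-specific RT-PCR, fluorescent labelling, restriction digest, capillary electrophoresis. Analysis: bidirectional curve fit, DMSO as negative control.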

[17] = ATG_GATA_CIS: Attagene CIS-FACTORIAL HepG2 Assay for human GATA Binding Protein (AID 2282944); conditions: HepG2 GATA cis-element reporter, Attagene multiplex mRNA; actives raise or lower the signal
Method in brief: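 Measures endogenous transcription factor-driven reporter mRNA in HepG2 cells transiently carrying cis-regulated constructs. 24 h dosing; RNA via oligo(dT) reverse transcription, PCR, HpaI digestion, capillary electrophoresis; fitted relative to DMSO.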

[18] = ATG_GLI_CIS: Attagene CIS-FACTORIAL HepG2 Assay for human Zinc Finger Protein GLI1 (AID 2282945); conditions: HepG2, Attagene cis-factorial reporter mRNA, GLI element; actives raise or lower the signal
Method in brief: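 Transiently transfected HepG2 cells report endogenous transcription factor activity via cis-element-driven reporter units. After 24 h compound exposure, reporter mRNA was measured by RT-PCR with capillary electrophoresis; bidirectional fitting against DMSO baseline.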

[19] = target: Bile acid receptor (Homo sapiens) (UniProt Q96RI1); assay: ATG_IR1_CIS: Attagene CIS-FACTORIAL HepG2 Assay for human Nuclear Receptor Subfamily 1 Group H Member 4 (NR1H4), IR1 submotif (AID 2282946); conditions: IR1 reporter transcription, actives raise or lower the signal
Method in brief: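 HepG2 cells transiently transfected with multiple cis-promoter-driven reporter units to measure endogenous transcription factor activity; 24 h exposure. Reporter mRNA read by RT-PCR, FAM labelling, HpaI digestion and capillary electrophoresis. Bidirectional fit versus DMSO.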

[20] = ATG_FoxO_CIS: Attagene CIS-FACTORIAL HepG2 Assay for human Forkhead box O (FoxO) (AID 2282943); conditions: HepG2 Attagene cis-reporter, FoxO element, mRNA; actives raise or lower the signal
Method in brief: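 Transfected HepG2 reporter cells exposed to test chemical for 24 h; reporter RNA measured by reverse transcription, PCR and fluorescent capillary electrophoresis; curves fitted for increases and decreases against DMSO.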

Chain of Transcription factor E2F1 (Homo sapiens) (Q01094 whole entry, looked up): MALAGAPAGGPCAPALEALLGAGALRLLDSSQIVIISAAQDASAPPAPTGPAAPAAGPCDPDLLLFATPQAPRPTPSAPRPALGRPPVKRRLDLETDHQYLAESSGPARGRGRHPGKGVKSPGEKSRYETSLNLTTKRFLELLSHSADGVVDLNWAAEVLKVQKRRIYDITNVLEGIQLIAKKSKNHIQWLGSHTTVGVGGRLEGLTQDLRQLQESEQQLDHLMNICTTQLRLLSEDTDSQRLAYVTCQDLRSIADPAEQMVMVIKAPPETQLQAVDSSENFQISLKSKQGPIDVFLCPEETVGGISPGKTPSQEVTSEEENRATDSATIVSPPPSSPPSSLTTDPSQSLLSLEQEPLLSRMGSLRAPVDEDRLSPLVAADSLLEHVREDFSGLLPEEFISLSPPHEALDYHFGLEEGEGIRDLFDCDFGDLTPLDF
Chain of Hepatocyte nuclear factor 3-beta (Homo sapiens) (Q9Y261 whole entry, looked up): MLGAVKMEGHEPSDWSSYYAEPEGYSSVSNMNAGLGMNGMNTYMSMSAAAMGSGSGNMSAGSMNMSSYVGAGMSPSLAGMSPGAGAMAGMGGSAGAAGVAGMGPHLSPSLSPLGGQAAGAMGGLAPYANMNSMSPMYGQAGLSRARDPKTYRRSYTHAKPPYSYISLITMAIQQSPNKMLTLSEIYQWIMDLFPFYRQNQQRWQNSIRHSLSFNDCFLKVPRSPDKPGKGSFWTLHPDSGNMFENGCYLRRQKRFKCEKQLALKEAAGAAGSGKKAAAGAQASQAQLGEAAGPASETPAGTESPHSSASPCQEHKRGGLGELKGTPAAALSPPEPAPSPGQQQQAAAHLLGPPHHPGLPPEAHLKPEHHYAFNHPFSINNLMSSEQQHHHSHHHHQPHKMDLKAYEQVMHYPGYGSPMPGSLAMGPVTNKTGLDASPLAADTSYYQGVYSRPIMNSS
Chain of Aryl hydrocarbon receptor (Homo sapiens) (P35869 whole entry, looked up): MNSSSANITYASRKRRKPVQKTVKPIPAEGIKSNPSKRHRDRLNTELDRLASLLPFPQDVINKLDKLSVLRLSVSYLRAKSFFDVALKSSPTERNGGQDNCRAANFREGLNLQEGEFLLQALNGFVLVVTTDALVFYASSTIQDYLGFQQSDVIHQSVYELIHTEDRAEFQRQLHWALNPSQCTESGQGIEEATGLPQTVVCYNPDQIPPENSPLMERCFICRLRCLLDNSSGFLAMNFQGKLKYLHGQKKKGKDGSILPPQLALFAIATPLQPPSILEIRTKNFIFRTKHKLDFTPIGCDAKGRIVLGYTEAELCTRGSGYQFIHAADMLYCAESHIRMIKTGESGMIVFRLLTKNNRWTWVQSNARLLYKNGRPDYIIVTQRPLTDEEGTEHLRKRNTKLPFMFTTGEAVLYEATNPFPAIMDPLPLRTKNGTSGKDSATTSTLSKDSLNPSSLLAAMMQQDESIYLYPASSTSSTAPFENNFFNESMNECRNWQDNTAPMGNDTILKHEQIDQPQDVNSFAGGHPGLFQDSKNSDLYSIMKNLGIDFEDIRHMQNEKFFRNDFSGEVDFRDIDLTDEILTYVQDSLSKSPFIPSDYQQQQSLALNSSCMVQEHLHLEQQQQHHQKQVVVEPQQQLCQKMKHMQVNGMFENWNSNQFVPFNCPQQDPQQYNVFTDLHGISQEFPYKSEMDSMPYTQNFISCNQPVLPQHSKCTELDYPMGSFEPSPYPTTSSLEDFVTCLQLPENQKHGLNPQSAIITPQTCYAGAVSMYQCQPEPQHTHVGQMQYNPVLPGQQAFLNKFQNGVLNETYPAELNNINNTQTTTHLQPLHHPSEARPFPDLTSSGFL
Chain of Bile acid receptor (Homo sapiens) (Q96RI1 whole entry, looked up): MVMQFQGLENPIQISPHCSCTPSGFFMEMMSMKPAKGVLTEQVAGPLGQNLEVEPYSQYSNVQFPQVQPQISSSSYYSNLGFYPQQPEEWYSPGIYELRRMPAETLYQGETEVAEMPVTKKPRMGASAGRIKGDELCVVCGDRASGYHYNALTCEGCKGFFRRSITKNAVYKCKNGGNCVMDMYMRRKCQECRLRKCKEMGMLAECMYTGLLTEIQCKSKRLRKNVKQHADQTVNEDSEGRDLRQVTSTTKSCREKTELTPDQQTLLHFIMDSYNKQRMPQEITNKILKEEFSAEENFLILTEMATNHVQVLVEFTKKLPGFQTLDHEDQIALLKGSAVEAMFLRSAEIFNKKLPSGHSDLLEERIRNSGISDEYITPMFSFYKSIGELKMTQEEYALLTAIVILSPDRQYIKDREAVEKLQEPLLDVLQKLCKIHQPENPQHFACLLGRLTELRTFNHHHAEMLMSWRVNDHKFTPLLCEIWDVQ
Chain of CCAAT/enhancer-binding protein beta (Homo sapiens) (P17676 whole entry, looked up): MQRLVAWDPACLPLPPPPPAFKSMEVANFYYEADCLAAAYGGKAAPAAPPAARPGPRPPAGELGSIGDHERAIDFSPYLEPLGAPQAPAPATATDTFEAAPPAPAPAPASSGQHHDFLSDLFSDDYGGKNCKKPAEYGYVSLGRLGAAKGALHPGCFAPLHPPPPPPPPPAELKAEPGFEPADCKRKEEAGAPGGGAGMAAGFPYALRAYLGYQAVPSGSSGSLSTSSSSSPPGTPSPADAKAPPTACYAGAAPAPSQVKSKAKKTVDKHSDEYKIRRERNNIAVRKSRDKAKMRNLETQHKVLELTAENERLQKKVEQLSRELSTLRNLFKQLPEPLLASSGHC
Chain of Retinoic acid receptor alpha (Homo sapiens) (P10276 whole entry, looked up): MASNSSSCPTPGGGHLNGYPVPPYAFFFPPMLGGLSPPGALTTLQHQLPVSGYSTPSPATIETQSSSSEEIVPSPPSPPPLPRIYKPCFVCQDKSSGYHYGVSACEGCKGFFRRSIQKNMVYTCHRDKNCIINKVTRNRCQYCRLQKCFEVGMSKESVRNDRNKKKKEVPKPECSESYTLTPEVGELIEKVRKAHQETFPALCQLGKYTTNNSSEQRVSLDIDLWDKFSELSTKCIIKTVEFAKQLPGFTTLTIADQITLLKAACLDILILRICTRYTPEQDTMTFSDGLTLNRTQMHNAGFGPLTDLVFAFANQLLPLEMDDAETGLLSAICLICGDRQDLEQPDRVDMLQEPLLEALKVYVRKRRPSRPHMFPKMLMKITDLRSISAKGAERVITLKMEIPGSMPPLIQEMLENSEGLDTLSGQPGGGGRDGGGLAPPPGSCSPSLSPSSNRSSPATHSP

## C/C=C/C(=O)C1=C(C)CCCC1(C)C
[1]
  outcome: inactive
[2]
  AC50: 174 µM (active)
[3]
  AC50: 24.6 µM (active)
[4]
  AC50: 72.2 µM (active)
[5]
  AC50: 27.6 µM (active)
[6]
  outcome: inactive
[7]
  AC50: 27.3 µM (active)
[8]
  outcome: inactive
[9]
  outcome: inactive
[10]
  outcome: inactive
[11]
  outcome: inactive
[12]
  AC50: 55.4 µM (active)
[13]
  outcome: inactive
[14]
  outcome: inactive
[15]
  outcome: inactive
[16]
  outcome: inactive
[17]
  outcome: inactive
[18]
  AC50: 69.7 µM (active)
[19]
  AC50: 43.9 µM (active)

## Cc1ccc(C(=O)c2ccccc2)cc1
[1]
  outcome: inactive
[2]
  AC50: 61.1 µM (active)
[3]
  outcome: inactive
[4]
  outcome: inactive
[5]
  outcome: inactive
[6]
  outcome: inactive
[7]
  outcome: inactive
[8]
  outcome: inactive
[9]
  outcome: inactive
[10]
  outcome: inactive
[11]
  outcome: inactive
[12]
  outcome: inactive
[13]
  outcome: inactive
[14]
  AC50: 27.2 µM (active)
[15]
  outcome: inactive
[16]
  outcome: inactive
[17]
  outcome: inactive
[18]
  outcome: inactive
[19]
  outcome: inactive

## C[C@]12CC[C@@H]3c4ccc(O)cc4CC[C@H]3[C@@H]1C[C@@H](O)[C@@H]2O
[1]
  outcome: inactive
[2]
  AC50: 64.6 µM (active)
  outcome: inactive
[3]
  AC50: 26.3 µM (active)
  outcome: inactive
[4]
  outcome: inactive
[5]
  outcome: inactive
[7]
  outcome: inactive
[8]
  outcome: inactive
[9]
  outcome: inactive
[10]
  outcome: inactive
[11]
  outcome: inactive
[12]
  outcome: inactive
[13]
  outcome: inactive
[15]
  outcome: inactive
[16]
  outcome: inactive
[17]
  outcome: inactive
[18]
  outcome: inactive

## COCC1CCC(CO)CC1 (stereo not drawn)
[1]
  outcome: inactive
[2]
  outcome: inactive
[3]
  outcome: inactive
[4]
  outcome: inactive
[5]
  outcome: inactive
[6]
  outcome: inactive
[7]
  outcome: inactive
[8]
  outcome: inactive
[9]
  outcome: inactive
[10]
  outcome: inactive
[11]
  outcome: inactive
[12]
  outcome: inactive
[13]
  outcome: inactive
[14]
  AC50: 24.4 µM (active)
[15]
  outcome: inactive
[16]
  outcome: inactive
[20]
  outcome: inactive
[18]
  outcome: inactive
[19]
  outcome: inactive

## CCC(=O)C=Cc1ccc(OC)cc1
[1]
  outcome: inactive
[2]
  outcome: inactive
[3]
  AC50: 68.2 µM (active)
[4]
  outcome: inactive
[5]
  outcome: inactive
[6]
  outcome: inactive
[7]
  outcome: inactive
[8]
  outcome: inactive
[9]
  outcome: inactive
[10]
  outcome: inactive
[11]
  outcome: inactive
[12]
  AC50: 100 µM (active)
[13]
  outcome: inactive
[14]
  outcome: inactive
[15]
  outcome: inactive
[16]
  outcome: inactive
[17]
  outcome: inactive
[18]
  outcome: inactive
[19]
  outcome: inactive

## CCCCC(CC)C(=O)OCCOCCOCCOCCOC(=O)C(CC)CCCC (stereo not drawn)
[1]
  outcome: inactive
[2]
  outcome: inactive
[3]
  outcome: inactive
[4]
  outcome: inactive
[5]
  outcome: inactive
[6]
  outcome: inactive
[7]
  outcome: inactive
[8]
  outcome: inactive
[9]
  outcome: inactive
[10]
  outcome: inactive
[11]
  outcome: inactive
[12]
  outcome: inactive
[13]
  outcome: inactive
[14]
  outcome: inactive
[15]
  outcome: inactive
[16]
  outcome: inactive
[20]
  outcome: inactive
[17]
  outcome: inactive
[19]
  outcome: inactive

## FC1(F)C=CC(F)(F)C1(F)F
[1]
  outcome: inactive
[2]
  outcome: inactive
[3]
  outcome: inactive
[4]
  outcome: inactive
[5]
  outcome: inactive
[6]
  outcome: inactive
[7]
  outcome: inactive
[8]
  outcome: inactive
[9]
  outcome: inactive
[10]
  outcome: inactive
[11]
  outcome: inactive
[12]
  outcome: inactive
[13]
  outcome: inactive
[14]
  outcome: inactive
[15]
  outcome: inactive
[16]
  outcome: inactive
[20]
  outcome: inactive
[17]
  outcome: inactive
[18]
  outcome: inactive
[19]
  outcome: inactive
